Source: PubChem BioAssay (EPA / NIEHS)
The source made the active and inactive calls. The calls were made as follows: active = hit-call score of the fitted dose curve at least 0.9, where 1 is the maximum; inactive = score below 0.9.

Tests used:
[1] = APR_HepG2_CellCycleArrest_24hr: Apredica 24-hour HepG2 Assay for Cell Cycle Arrest (AID 2282905); conditions: imaging, actives raise or lower the signal;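 also: cell cycle arrest scored as ratio of 2N to 4N nuclear DNA content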
Summary of the method: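 Compounds at 0.39–200 uM (0.5% DMSO) for 24 h, then fixed and Hoechst 33342 stained. Cell-cycle analysis of nuclear DNA content by high-content imaging, fitted bidirectionally versus DMSO.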

[2] = APR_HepG2_NuclearSize_24hr: Apredica 24-hour HepG2 Assay for Nuclear Size (AID 2282907); conditions: high-content imaging, actives raise or lower the signal
Summary of the method: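 HepG2 cells exposed 24 h to compounds at 0.39–200 uM (0.5% DMSO), fixed, Hoechst 33342 stained and imaged at 20x; nuclear diameter measured by automated image analysis, fitted bidirectionally against DMSO controls.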

[3] = APR_HepG2_CellLoss_24hr: Apredica 24-hour HepG2 Assay for Cell Loss (AID 2282908); conditions: high-content imaging;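 as to AC50: fit in both directions so a hit may be cell loss or gain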
Summary of the method: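 HepG2 cells exposed 24 hr to 0.39–200 uM compound in duplicate at 0.5% v/v final DMSO. Cells fixed in 3.7% formaldehyde and Hoechst 33342-stained. Cell number came from nuclear imaging at 20x. Bidirectional fit versus DMSO.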

[4] = APR_HepG2_MicrotubuleCSK_24hr: Apredica 24-hour HepG2 Assay for Microtubule CSK Stabilty (AID 2282909); conditions: HepG2 microtubule cytoskeleton imaging, actives raise or lower the signal
Summary of the method: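 HepG2 cells were treated 24 hr with compound at 0.39–200 uM in duplicate (0.5% DMSO final), then fixed and permeabilized. Alpha-tubulin immunofluorescence was imaged by high-content microscopy, with bidirectional fitting against DMSO and taxol as positive control.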

[5] = APR_HepG2_MitoticArrest_24hr: Apredica 24-hour HepG2 Assay for Mitotic Arrest (AID 2282910); conditions: high-content imaging, actives raise or lower the signal
Summary of the method: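 HepG2 human liver cells were exposed to compounds at 0.39–200 uM (10 concentrations, duplicate) in 0.5% v/v DMSO for 24 hr, then fixed and immunostained for phospho-histone H3 with Hoechst 33342. Mitotic arrest came from HCS fluorescent imaging, fitted bidirectionally against DMSO.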

[6] = APR_HepG2_MitoMembPot_24hr: Apredica 24-hour HepG2 Assay for Mitochondrial Membrane Potential (AID 2282911); conditions: imaging, actives raise or lower the signal
Summary of the method: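 HepG2 cells exposed 24 h to 0.39–200 uM compounds in duplicate, 0.5% v/v DMSO final. MitoTracker Red CMXRos 250 nM loaded 30 min before formaldehyde fixation; high-content imaging at 20x, bidirectional fit versus DMSO.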

[7] = APR_HepG2_MitoMass_24hr: Apredica 24-hour HepG2 Assay for Mitochondrial Mass (AID 2282912); conditions: high-content imaging, actives raise or lower the signal
Summary of the method: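 HepG2 cells exposed 24 hr to 0.39–200 uM compound, 0.5% v/v DMSO, in duplicate. Stained before fixation with 250 nM MitoTracker Red CMXRos for 30 min, then imaged at 20x with Hoechst nuclei. Fitted in both directions against DMSO.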

[8] = APR_HepG2_p53Act_24hr: Apredica 24-hour HepG2 Assay for p53 Activation (AID 2282913); conditions: high-content imaging, actives raise or lower the signal;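 also: p53 protein immunofluorescence averaged per cell in HepG2 with Hoechst nuclei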
Summary of the method: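 HepG2 cells exposed 24 h to compounds at 0.39–200 uM in duplicate, 0.5% v/v DMSO final; fixed, permeabilized, stained with anti-p53 antibody and Hoechst 33342; fluorescence imaging; bidirectional curve fit versus DMSO.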

[9] = APR_HepG2_CellCycleArrest_72hr: Apredica 72-hour HepG2 Assay for Cell Cycle Arrest (AID 2282914); conditions: high-content imaging, actives raise or lower the signal
Summary of the method: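 HepG2 cells exposed 72 h in duplicate to 0.39–200 uM compound, 0.5% DMSO final. Formaldehyde-fixed, Hoechst 33342-stained nuclei imaged at 20x, six fields per well; DNA content per valid cell quantified by cell-cycle image analysis, bidirectional fit versus DMSO.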

[10] = APR_HepG2_CellLoss_72hr: Apredica 72-hour HepG2 Assay for Cell Loss (AID 2282915); conditions: high-content imaging
Summary of the method: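 HepG2 cells were exposed for 72 hr to compounds at 0.39–200 uM (ten concentrations, duplicate) in 0.5% v/v final DMSO. Nuclei were stained with Hoechst 33342 after 3.7% formaldehyde fixation, imaged at 20x, and counted; fits bidirectional versus DMSO.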

[11] = APR_HepG2_MitoMembPot_72hr: Apredica 72-hour HepG2 Assay for Mitochondrial Membrane Potential (AID 2282917); conditions: imaging, actives raise or lower the signal
Summary of the method: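 HepG2 cells exposed 72 h to compounds at 0.39–200 uM (0.5% v/v DMSO, duplicates); MitoTracker Red CMXRos 250 nM loaded 30 min before 3.7% formaldehyde fixation, imaged by HCS fluorescence. Bidirectional fit versus DMSO.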

[12] = APR_HepG2_MitoticArrest_72hr: Apredica 72-hour HepG2 Assay for Mitotic Arrest (AID 2282918); conditions: high-content imaging, actives raise or lower the signal
Summary of the method: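 HepG2 cells treated 72 h at 0.39–200 uM, 0.5% DMSO final; formaldehyde-fixed, stained with Hoechst 33342 and phospho-histone H3 antibody, imaged by high-content fluorescence; bidirectional fit versus DMSO.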

[13] = APR_HepG2_MicrotubuleCSK_72hr: Apredica 72-hour HepG2 Assay for Microtubule CSK Stabilty (AID 2282919); conditions: HepG2 microtubule cytoskeleton, high-content imaging, actives raise or lower the signal
Summary of the method: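 HepG2 human liver cells were dosed for 72 h at ten concentrations from 0.39 to 200 uM in duplicate (0.5% v/v DMSO final). Fixed, permeabilized cells were immunostained for alpha-tubulin (Cy5) with a Hoechst counterstain and imaged at 20x.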

[14] = APR_HepG2_P-H2AX_24hr: Apredica 24-hour HepG2 Assay for H2AX Phosphorylation (AID 2282920); conditions: high-content imaging, actives raise or lower the signal
Summary of the method: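 HepG2 cells dosed 24 h at 0.39–200 uM (10 points, duplicate, 0.5% DMSO final). Formaldehyde-fixed and permeabilized, then immunostained for phospho-H2A.x with Hoechst. Fluorescence quantified by high-content imaging, fitted bidirectionally versus DMSO.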

[15] = APR_HepG2_StressKinase_72hr: Apredica 72-hour HepG2 Assay for Stress Kinase (AID 2282921); conditions: HepG2 stress kinase (phospho-c-Jun) imaging, actives raise or lower the signal
Summary of the method: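 HepG2 cells treated 72 hr with 0.39–200 uM compound, 0.5% v/v DMSO, duplicate wells. After formaldehyde fixation and Triton permeabilization, stained with anti-phospho-c-Jun (1:500) and Cy3 secondary, imaged at 20x. Fitted in both directions against DMSO.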

[16] = APR_HepG2_StressKinase_24hr: Apredica 24-hour HepG2 Assay for Stress Kinase (AID 2282922); conditions: HepG2 stress kinase (phospho-c-Jun) imaging, actives raise or lower the signal
Summary of the method: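 HepG2 cells exposed 24 hr to compound at 0.39–200 uM (10 concentrations, duplicate), 0.5% v/v DMSO final. Fixed in 3.7% formaldehyde, permeabilized with Triton X-100, immunolabeled for phospho-c-Jun with Hoechst 33342; HCS fluorescence imaging, bidirectional fit versus DMSO.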

[17] = APR_HepG2_p53Act_72hr: Apredica 72-hour HepG2 Assay for p53 Activation (AID 2282923); conditions: high-content imaging, actives raise or lower the signal;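 also: average cellular p53 protein immunofluorescence intensity in HepG2 cells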
Summary of the method: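 HepG2 cells exposed 72 h to 0.39–200 uM in 0.5% DMSO, duplicates. Fixed, permeabilized cells immunostained for p53 (Cy5) with Hoechst; imaged at 20x, fluorescence analyzed bidirectionally against DMSO.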

[18] = APR_HepG2_MitoMass_72hr: Apredica 72-hour HepG2 Assay for Mitochondrial Mass (AID 2282924); conditions: high-content imaging, actives raise or lower the signal;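 also: MitoTracker Red CMXRos stain intensity per cell imaged as mitochondrial mass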
Summary of the method: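 HepG2 cells were exposed for 72 hr to compounds at 0.39–200 uM (ten concentrations, duplicate, 0.5% v/v DMSO final). Live cells were stained with 250 nM MitoTracker Red CMXRos for 30 min, then fixed in 3.7% formaldehyde and imaged by HCS fluorescence.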

[19] = APR_HepG2_NuclearSize_72hr: Apredica 72-hour HepG2 Assay for Nuclear Size (AID 2282925); conditions: high-content imaging, actives raise or lower the signal
Summary of the method: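 HepG2 cells were exposed to compounds at ten concentrations from 0.39 to 200 uM (duplicate, 0.5% DMSO final) for 72 hr. After fixation in 3.7% formaldehyde, nuclei were stained with Hoechst 33342 (2 ug/mL) and imaged at 20x.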

[20] = APR_HepG2_P-H2AX_72hr: Apredica 72-hour HepG2 Assay for H2AX Phosphorylation (AID 2282916); conditions: imaging, actives raise or lower the signal;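 also: phospho-histone H2A.x immunostain intensity per cell marking DNA damage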
Summary of the method: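 HepG2 cells treated 72 h at 0.39–200 uM, 0.5% DMSO final, duplicates. Formaldehyde-fixed, Triton-permeabilised, immunostained for phospho-H2A.x with Hoechst; fluorescence imaged at 20x, bidirectional fit versus DMSO.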

Measured: AC50

C1N2CN3CN1CN(C2)C3
not listed: [20]
inactive: all other assays above

NC(=O)NO
not listed: [4] | [18]
inactive: all other assays above

Cc1[nH]cnc1C[C@H]1CCc2c(C)c3ccccc3n2C1=O
inactive: [2] | [4] | [5] | [6] | [7] | [13] | [19]
active: [1] 146 µM | [3] 55.7 µM | [8] 97 µM | [9] 69.7 µM | [10] 24.5 µM | [12] 98.8 µM | [14] 92.8 µM | [16] 100 µM | [17] 95 µM | [18] 24.4 µM

CCOCCOCCOCCO
not listed: [20]
inactive: all other assays above

O=C(O)c1cccc(Oc2ccccc2)c1
not listed: [4]
inactive: all other assays above

CC(C)CCCCCCCOC(=O)CCCCC(=O)OCCCCCCCC(C)C
not listed: [4] | [15]
inactive: all other assays above
